# Laboratory results: ChEMBL document CHEMBL1961873, “Compounds: GSK PKIS; Assays: Nanosyn kinase panel” (2012)
# Biological target: T1, Tyrosine-protein kinase ZAP-70 (Homo sapiens) (UniProt P43403)
# T1 sequence (whole entry): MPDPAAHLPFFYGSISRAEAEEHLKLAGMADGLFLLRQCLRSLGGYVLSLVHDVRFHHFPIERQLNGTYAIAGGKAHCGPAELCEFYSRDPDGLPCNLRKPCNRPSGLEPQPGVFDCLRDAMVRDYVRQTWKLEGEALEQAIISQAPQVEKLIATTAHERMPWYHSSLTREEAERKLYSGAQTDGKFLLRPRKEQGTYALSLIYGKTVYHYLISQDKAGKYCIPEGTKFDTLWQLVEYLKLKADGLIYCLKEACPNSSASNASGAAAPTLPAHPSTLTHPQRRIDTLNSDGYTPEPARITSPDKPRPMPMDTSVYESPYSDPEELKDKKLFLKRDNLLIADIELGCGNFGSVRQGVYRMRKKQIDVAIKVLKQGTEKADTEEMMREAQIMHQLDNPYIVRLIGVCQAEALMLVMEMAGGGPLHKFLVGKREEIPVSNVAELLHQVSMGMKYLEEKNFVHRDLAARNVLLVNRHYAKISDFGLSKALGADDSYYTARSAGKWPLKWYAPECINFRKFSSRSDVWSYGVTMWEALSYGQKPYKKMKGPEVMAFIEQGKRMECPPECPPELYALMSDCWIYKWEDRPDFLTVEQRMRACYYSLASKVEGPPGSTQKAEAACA
# Details: at 1 µM
row,SMILES,inhibition [%]
1,COc1ccc(-c2cc3c(N)ncnc3o2)cc1,-0.14
2,COc1cccc(-n2ncc3c(N/N=C/c4ccc(F)cc4)ncnc32)c1,2.54
3,Nc1ncc(-c2cccc(S(N)(=O)=O)c2)c2scc(-c3ccc(F)c(Cl)c3)c12,2.18
4,COc1cccc(-c2c[nH]c3c(N/N=C/c4ccncc4)ncnc23)c1,1.55
5,Clc1ccc(-c2nn3ncccc3c2-c2ccnc(Nc3ccccc3)n2)cc1,0.42
6,CCN1CCC(CC(=O)Nc2n[nH]c3nnc(-c4cccc(F)c4F)cc23)CC1,0.5
7,CCCN(CCS(C)(=O)=O)Cc1ccc(-c2ccc3ncnc(Nc4ccc(OCc5cccc(F)c5)c(Cl)c4)c3c2)o1,1.73
8,NS(=O)(=O)c1ccc(Nc2ncc(-c3ccccc3)o2)cc1,2.94
9,Fc1cccc(COc2ccc(Nc3ncnc4sc(-c5ccco5)cc34)cc2Cl)c1,2.41
10,c1cc(-c2cnn3nc(N4CCOCC4)ccc23)nc(NC2CC2)n1,-0.37
11,Nc1nc(-c2cccc(Cl)c2)c(-c2ccc3ncccc3n2)s1,3.94
12,COc1ccc(-c2oc3ncnc(N)c3c2-c2ccc(NC(=O)Nc3cc(C(F)(F)F)ccc3F)cc2)cc1,4.77
13,Cc1ccc(O)cc1Nc1ccnc2cc(-c3ccccn3)ccc12,4.03
14,Fc1ccc(-c2nn3ccccc3c2-c2ccncc2)cc1,2.32
15,Cc1ccc2c(-c3ccnc(Nc4ccccc4)n3)c(-c3ccc(F)cc3)nn2n1,2.04
16,COC(=O)c1sc(-n2cnc3cc(OC)c(OC)cc32)cc1OCc1ccccc1C(F)(F)F,2.18

row,SMILES,inhibition [%]
1,CC(C)(CO)CNC(=O)c1ccc2c(c1)/C(=N/Nc1ccc(S(N)(=O)=O)cc1)C(=O)N2,0.33
2,COc1ccc2[nH]c3c4[nH]c5ccc(OC)cc5c4c4c(c3c2c1)C(=O)NC4=O,8.6
3,COc1ccc(-c2nn3ncccc3c2-c2ccnc(Nc3ccc4c(c3)OCCO4)n2)cc1,-0.83
4,NS(=O)(=O)c1ccc(N/N=C2\C(=O)Nc3ccc4ncccc4c32)cc1,18.7
5,CCc1nn2ncccc2c1-c1ccnc(NC2CC2)n1,-2.31
6,CCNC(=O)O[C@H]1CN[C@H](C#Cc2cc3ncnc(Nc4ccc(OCc5cccc(F)c5)c(Cl)c4)c3s2)C1,-3.28
7,O=C(Nc1n[nH]c2cc(-c3ccc(F)cc3)ccc12)C1CC1,3.64
8,COc1cc(N2CCN(C(C)C)CC2)ccc1Nc1nc(Nc2ccc(F)cc2C(N)=O)c2cc[nH]c2n1,23.5
9,CCn1cc(-c2ccnc3[nH]ccc23)c(-c2cccc(NC(=O)Nc3ccc(OCc4ccccc4)cc3)c2)n1,2.51
10,CC(=O)NCc1cccc(C#Cc2cncnc2Nc2ccc(OCc3cccc(F)c3)c(Cl)c2)c1,2.22
11,CCCN1CCC(c2ccc(Nc3nc(Nc4cc(F)ccc4C(N)=O)c4cc[nH]c4n3)c(OC)c2)CC1,29.3
12,CN1CCC(n2cnc(-c3ccc(F)cc3)c2-c2ccnc(N)n2)CC1,2.81
13,CC1=C(C(=O)Nc2cc(Cl)c3[nH]ncc3c2)C(c2ccc(C(F)(F)F)cc2)CC(=O)N1 (configuration not stated),3.9
14,Fc1ccc(-c2nn3ncccc3c2-c2ccnc(Nc3ccc4c(c3)OCCO4)n2)cc1,3.06
15,Cc1cccc2c1NC(=O)/C2=N\Nc1ccc(S(N)(=O)=O)cc1,2.59
16,Nc1nc(-c2ccc(F)cc2)c(-c2ccc3ncccc3n2)s1,1.99
